Results published in PubChem BioAssay.
Calls of active or inactive are those of the source.

Legend:
[1] = small molecules captured by biotinylated probe aFSTL3 – biochemical, small-molecule microarray, fluorescence 635/667, stem cell growth factor project, primary screen (AID 1064); conditions: higher = more signal;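 also: measures binding of the biotinylated anti-FSTL3 antibody to printed compounds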
[2] = binders from COS7 lysate, DM2A8 probe, primary screen, torsin A project, cell lysate, small-molecule microarray, fluorescence 635/667 (AID 1065); conditions: higher = more signal, COS7 lysate expressing mutant human TOR1A
[3] = small molecules captured by biotinylated probe aFGF2 – biochemical, small-molecule microarray, fluorescence 635/667, stem cell growth factor project, primary screen (AID 1067); conditions: higher = more signal;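 also: measures binding of biotinylated aFGF2 protein to printed compounds on slides; z-score merges feature fluorescence and signal-to-noise across triplicate slides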
[4] = small molecules captured by biotinylated probe aFGF10 – biochemical, small-molecule microarray, fluorescence 635/667, stem cell growth factor project, primary screen (AID 1071); conditions: higher = more signal;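 also: score merges 667 nm spot intensity and signal to noise from triplicate slides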
[5] = biological target: Neurogenic locus notch homolog protein 2 (Homo sapiens) (UniProt Q04721); experiment: small molecules binding Notch2 protein – biochemical, small-molecule microarray, 635 nm fluorescence, stem cell growth factors, primary screen (AID 1073); conditions: higher = more signal
[6] = biological target: Pro-neuregulin-1, membrane-bound isoform (Homo sapiens) (UniProt Q02297); experiment: small molecules binding neuregulin-1 protein – biochemical, small-molecule microarray, fluorescence 635/667, psychiatric disease protein project, primary screen (AID 1075); conditions: NRG1 binding, 635 nm fluorescence, higher = more signal;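 also: score combines 667 nm spot fluorescence with signal to noise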
Pro-neuregulin-1, membrane-bound isoform (Homo sapiens), sequence (Q02297 whole entry, looked up, the tested form may be a part, canonical isoform): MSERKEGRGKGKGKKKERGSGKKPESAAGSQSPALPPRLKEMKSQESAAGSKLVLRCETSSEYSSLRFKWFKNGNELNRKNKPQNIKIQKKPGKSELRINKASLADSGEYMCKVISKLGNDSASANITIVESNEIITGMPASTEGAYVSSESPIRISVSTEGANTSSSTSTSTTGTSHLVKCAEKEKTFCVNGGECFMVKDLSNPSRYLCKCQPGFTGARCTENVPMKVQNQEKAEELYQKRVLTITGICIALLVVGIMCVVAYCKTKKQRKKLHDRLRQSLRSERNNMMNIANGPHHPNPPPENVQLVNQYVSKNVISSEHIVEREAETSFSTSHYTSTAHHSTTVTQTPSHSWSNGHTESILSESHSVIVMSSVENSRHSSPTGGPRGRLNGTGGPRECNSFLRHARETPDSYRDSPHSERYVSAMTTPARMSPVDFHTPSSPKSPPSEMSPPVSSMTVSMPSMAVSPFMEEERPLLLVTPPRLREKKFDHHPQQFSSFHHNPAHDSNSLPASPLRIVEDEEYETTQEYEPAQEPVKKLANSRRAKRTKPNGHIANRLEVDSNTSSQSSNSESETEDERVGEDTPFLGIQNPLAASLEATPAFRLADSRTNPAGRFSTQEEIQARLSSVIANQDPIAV

[7] = system: Neuregulin-1 EGF-like domain; experiment: small molecules binding NRG1 EGF domain – biochemical, small-molecule microarray, 635 nm fluorescence, primary screen (AID 1081); conditions: higher = more signal;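 also: binding of the protein to compounds printed on small-molecule microarray slides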
[8] = FRG1 expression reporter modulators in myotubes – cell-based, C2C12 myotubes, firefly/Renilla luciferase, luminescence, FRG1 inhibition for FSHD, primary screen (AID 1084); conditions: FRG1 promoter luciferase, higher = more signal, called active from +8 up or from −8 down
[9] = small molecules captured by biotinylated probe aFST – biochemical, small-molecule microarray, fluorescence 635/667, stem cell growth factor project, primary screen (AID 1086); conditions: higher = more signal;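 also: score merges 667 nm fluorescence with signal-to-noise of each printed compound spot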
[10] = binders of probe aHhip on microarray, primary screen, stem cell growth factor project, biochemical, small-molecule microarray, fluorescence 635/667 (AID 1087); conditions: higher = more signal;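 also: score merges spot fluorescence at 667nm with spot signal to noise ratio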
[11] = system: PRMT1 (protein arginine N-methyltransferase 1); experiment: small molecules binding arginine methyltransferase PRMT1 – biochemical, small-molecule microarray, 635 nm fluorescence, primary screen (AID 1088); conditions: higher = more signal;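 also: binding of Prmt1 protein to compounds spotted on small-molecule microarray slides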
[12] = growth effects on S. cerevisiae YJM789 – YJM789 clinical isolate, OD600, 24 h, basal, primary screen (AID 1089); conditions: higher = more signal, called active from +8 up or from −8 down;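 also: growth of clinical yeast isolate S. cerevisiae YJM 789 seeded 1000 cells per well; test concentration not given here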
[13] = S. pombe growth modifiers, basal conditions – strain 972, OD600, 24 h, no modulator, primary screen (AID 1090);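 also: basal condition with compound alone and no growth modifier present; test concentration not given here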; conditions: S. pombe 972 growth, higher = more signal, called active from +8 up or from −8 down
[14] = budding yeast growth modifiers under rapamycin – strain BY4716, OD600, 96 h, primary screen (AID 1091); also: test concentration not given here; conditions: S. cerevisiae BY4716 + rapamycin, higher = more signal, called active from +8 up or from −8 down
[15] = biological target: Torsin-1A-interacting protein 2 (Homo sapiens) (UniProt Q8NFQ8); experiment: small molecules binding lysate-expressed LULL1 – cell lysate, human LULL1 lysate, 635/667 nm fluorescence, primary screen (AID 1092); conditions: small-molecule microarray, hLULL1 lysate binding, 635 nm fluorescence; higher = more signal;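 also: probe is lysate of COS7 cells overexpressing human LULL1; score merges per-feature 667 nm fluorescence with signal-to-noise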
Torsin-1A-interacting protein 2 (Homo sapiens), sequence (Q8NFQ8 whole entry, looked up): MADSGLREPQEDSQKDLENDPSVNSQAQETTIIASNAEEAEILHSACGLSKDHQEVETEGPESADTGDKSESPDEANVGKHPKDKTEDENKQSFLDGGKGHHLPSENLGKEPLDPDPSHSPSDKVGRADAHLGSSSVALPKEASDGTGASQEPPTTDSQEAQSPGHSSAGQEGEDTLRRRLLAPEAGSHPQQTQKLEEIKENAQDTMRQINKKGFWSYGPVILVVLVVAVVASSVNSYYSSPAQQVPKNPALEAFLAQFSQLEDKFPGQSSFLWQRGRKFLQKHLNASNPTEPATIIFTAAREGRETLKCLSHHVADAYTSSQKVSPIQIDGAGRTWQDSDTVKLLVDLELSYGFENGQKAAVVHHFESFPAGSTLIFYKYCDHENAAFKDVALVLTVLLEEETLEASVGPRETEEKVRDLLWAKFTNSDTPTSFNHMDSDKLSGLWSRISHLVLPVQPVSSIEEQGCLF

[16] = optical density change of DRC41 E. coli – strain DRC41, OD650, 24 h, E. coli filamentation project, primary screen (AID 1093);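 also: MC1000 strain lacking acrAB efflux and sulA so SOS filamentation is blocked; test concentration not given here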; conditions: E. coli DRC41 growth, higher = more signal, called active from +8 up or from −8 down
[17] = probe aLefty2 binding to arrayed compounds – biochemical, biotinylated probe, 635/667 nm fluorescence, primary screen (AID 1094); conditions: small-molecule microarray, higher = more signal;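 also: score merges spot fluorescence near 667 nm with spot signal-to-noise ratio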
[18] = system: Noggin (protein binding on small-molecule microarray); experiment: small molecules binding Noggin protein – biochemical, 635/667 nm fluorescence, primary screen (AID 1095); conditions: 635 nm fluorescence, higher = more signal;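 also: score merges 667 nm feature fluorescence with signal to noise over triplicate slides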
[19] = biological target: Neurogenic locus notch homolog protein 3 (Homo sapiens) (UniProt Q9UM47); experiment: small molecules binding NOTCH3 protein – biochemical, 635/667 nm fluorescence, primary screen (AID 1096); conditions: small-molecule microarray, 635 nm fluorescence, higher = more signal
Neurogenic locus notch homolog protein 3 (Homo sapiens), sequence (Q9UM47 whole entry, looked up): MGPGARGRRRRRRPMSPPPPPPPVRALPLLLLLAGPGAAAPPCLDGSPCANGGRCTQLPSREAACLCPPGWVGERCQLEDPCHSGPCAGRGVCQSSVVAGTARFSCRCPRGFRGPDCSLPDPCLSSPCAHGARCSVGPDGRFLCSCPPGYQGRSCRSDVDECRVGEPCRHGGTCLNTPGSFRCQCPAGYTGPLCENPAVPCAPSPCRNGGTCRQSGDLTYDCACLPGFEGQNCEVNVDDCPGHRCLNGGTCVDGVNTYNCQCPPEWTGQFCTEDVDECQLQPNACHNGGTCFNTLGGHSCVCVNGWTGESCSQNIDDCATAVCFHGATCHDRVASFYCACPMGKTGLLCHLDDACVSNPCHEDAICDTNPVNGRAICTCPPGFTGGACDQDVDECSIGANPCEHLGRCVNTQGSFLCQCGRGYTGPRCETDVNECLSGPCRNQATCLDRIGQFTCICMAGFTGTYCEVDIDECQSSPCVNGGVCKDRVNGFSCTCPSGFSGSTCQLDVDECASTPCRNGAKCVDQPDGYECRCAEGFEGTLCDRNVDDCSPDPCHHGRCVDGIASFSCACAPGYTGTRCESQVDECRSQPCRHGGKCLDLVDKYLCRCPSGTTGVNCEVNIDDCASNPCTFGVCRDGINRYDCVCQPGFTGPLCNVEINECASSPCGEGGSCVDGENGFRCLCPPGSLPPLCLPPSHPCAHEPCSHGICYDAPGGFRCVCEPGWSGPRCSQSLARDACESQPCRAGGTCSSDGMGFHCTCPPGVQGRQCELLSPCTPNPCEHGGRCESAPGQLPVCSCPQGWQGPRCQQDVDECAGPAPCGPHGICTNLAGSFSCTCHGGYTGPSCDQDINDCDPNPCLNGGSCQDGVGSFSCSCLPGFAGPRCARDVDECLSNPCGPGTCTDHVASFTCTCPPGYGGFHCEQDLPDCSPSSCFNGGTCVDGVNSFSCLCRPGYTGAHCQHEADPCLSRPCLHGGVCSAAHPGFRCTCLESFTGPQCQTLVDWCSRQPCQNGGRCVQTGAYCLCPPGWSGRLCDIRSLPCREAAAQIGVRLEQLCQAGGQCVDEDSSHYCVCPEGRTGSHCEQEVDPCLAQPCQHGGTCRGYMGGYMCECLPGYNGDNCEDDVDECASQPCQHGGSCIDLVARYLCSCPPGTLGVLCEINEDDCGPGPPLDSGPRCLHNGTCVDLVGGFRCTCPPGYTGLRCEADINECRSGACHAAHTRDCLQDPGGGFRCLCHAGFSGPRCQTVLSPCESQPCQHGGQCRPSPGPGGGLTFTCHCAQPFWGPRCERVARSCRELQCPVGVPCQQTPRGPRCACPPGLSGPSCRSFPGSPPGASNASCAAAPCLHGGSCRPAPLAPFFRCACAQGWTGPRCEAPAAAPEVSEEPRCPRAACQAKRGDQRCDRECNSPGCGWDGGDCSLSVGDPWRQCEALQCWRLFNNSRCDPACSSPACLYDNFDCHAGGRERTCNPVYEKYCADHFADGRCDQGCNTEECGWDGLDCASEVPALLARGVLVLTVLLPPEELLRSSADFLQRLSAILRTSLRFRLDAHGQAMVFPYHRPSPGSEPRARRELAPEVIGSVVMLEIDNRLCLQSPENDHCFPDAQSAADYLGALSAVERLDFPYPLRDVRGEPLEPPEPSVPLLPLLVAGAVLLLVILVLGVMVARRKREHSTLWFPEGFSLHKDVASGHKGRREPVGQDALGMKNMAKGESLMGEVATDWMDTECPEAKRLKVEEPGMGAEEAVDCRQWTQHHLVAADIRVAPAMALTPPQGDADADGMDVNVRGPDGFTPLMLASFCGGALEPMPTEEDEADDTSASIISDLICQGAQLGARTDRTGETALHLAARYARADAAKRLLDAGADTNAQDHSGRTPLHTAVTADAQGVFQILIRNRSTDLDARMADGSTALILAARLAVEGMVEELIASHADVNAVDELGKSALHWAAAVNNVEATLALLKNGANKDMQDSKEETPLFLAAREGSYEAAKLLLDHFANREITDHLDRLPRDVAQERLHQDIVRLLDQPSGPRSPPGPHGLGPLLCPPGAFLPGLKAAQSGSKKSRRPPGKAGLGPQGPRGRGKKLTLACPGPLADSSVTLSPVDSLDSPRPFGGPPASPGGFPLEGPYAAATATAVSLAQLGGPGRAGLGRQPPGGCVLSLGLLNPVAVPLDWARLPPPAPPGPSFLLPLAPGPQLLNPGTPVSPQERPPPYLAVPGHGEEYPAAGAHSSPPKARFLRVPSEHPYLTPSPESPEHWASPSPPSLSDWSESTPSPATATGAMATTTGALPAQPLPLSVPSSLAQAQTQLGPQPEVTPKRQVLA

[20] = probe aEGFR binding to arrayed compounds – biochemical, biotinylated probe, 635/667 nm fluorescence, primary screen (AID 1097); conditions: small-molecule microarray, higher = more signal;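 also: probe is a biotinylated anti-EGFR antibody binding compounds printed on slides; score combines fluorescence near 667 nm and signal to noise of each spot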

| Compound | composite z-score [1] | composite z-score [2] | composite z-score [3] | composite z-score [4] | composite z-score [5] | composite z-score [6] | composite z-score [7] | z-score [8] | composite z-score [9] | composite z-score [10] | composite z-score [11] | z-score [12] | z-score [13] | z-score [14] | composite z-score [15] | z-score [16] | composite z-score [17] | composite z-score [18] | composite z-score [19] | composite z-score [20] |
| --- | --- | --- | --- | --- | --- | --- | --- | --- | --- | --- | --- | --- | --- | --- | --- | --- | --- | --- | --- | --- |
| COC(=O)C1=CC(c2ccc(CO)cc2)=CC(c2cccs2)N(C)C=C1C(=O)OC (stereo not given) | 1.13 | 0.2 | -0.0625 | -0.0568 | -0.109 | 1.96 | 1.29 | 1.36 (inactive) | 0.308 | -0.226 | 0.853 | -0.543 (inactive) | -5.22 (inactive) | -0.424 (inactive) | 2.88 | 0.637 (inactive) | 0.0094 | -0.853 | 0.302 | -0.135 |
| C=CCNC(=O)[C@@H]1[C@H]2C(=O)O[C@H](c3ccccc3)[C@H](c3ccccc3)N2[C@H](c2ccc(O)cc2)[C@@]12C(=O)N(C(=O)OCCOC)c1ccc(C#Cc3ccc(OC)cc3)cc12 | -0.828 | 0.974 | -0.0761 | 0.856 | 1.34 | 1.41 | 1.16 | -0.374 (inactive) | 0.316 | -0.0994 | 1.55 | 0.342 (inactive) | 0.1 (inactive) | 2.6 (inactive) | 2.08 | 2.2 (inactive) | -0.111 | 0.605 | 1.12 | -0.0674 |
| COC(=O)c1c2oc(c1C(=O)OC)C(=O)N[C@@H](C(C)C)Cn1nncc1C1(CCCCC1)NC(=O)N[C@H](CO)CC2 | -0.07 | 0.178 | -0.129 | 0.147 | -0.294 | 0.969 | 0.625 | -0.993 (inactive) | -0.103 | 0.0373 | -0.143 | 0.0957 (inactive) | -0.99 (inactive) | -0.787 (inactive) | 2.02 | 2.28 (inactive) | -0.208 | -0.494 | -0.373 | -0.144 |
| COCCOC(=O)N1C(=O)[C@@]2(c3cc(C#CCNC(N)=O)ccc31)[C@H](c1ccccc1OCCO)N1[C@H](c3ccccc3)[C@H](c3ccccc3)OC(=O)[C@H]1[C@@H]2C(=O)Nc1nc2ccccc2s1 | 0.171 | 1.05 | -0.0893 | 0.158 | 0.931 | 0.582 | 0.627 | 1.18 (inactive) | 0.986 | 0.0623 | 1.28 | 0.314 (inactive) | -0.364 (inactive) | 1.99 (inactive) | 1.58 | 2.67 (inactive) | 0.136 | 0.345 | 0.799 | -0.0732 |
| O=C1O[C@H](c2ccccc2)[C@H](c2ccccc2)N2[C@H]1[C@@H](C(=O)NC[C@H](O)c1ccccc1)[C@]1(C(=O)Nc3ccc(C#CC4(O)CCCCCC4)cc31)[C@H]2c1ccc(O)cc1 | 0.0879 | 0.705 | -0.0529 | 0.676 | 1.47 | 1.62 | 1.34 | -0.0847 (inactive) | 0.837 | 0.131 | 1.58 | -0.307 (inactive) | -1.14 (inactive) | 0.393 (inactive) | 1.41 | 1.69 (inactive) | 0.113 | 0.927 | 1.1 | 0.0425 |
| O=C1N(CCS(=O)(=O)c2ccccc2)Cc2ccccc2[C@@H]2OC(c3ccc(OCCCO)cc3)=N[C@]12Cc1ccccc1 | 1.02 | 0.397 | 0.196 | 0.849 | 1.5 | 1.84 | 1.39 | -2.88 (inactive) | 0.843 | -0.338 | 1.53 | 2.44 (inactive) | 1.46 (inactive) | 9.7 (active) | 3.4 | 0.552 (inactive) | 0.657 | 1.1 | 1.01 | 0.442 |
| CC(C)N1C(=O)c2ccccc2[C@@H](C(=O)NCc2ccccc2)[C@@H]1c1ccc(CO)cc1 | -0.0604 | 0.317 | -0.0806 | -0.723 | -0.423 | 0.844 | 1.15 | -0.331 (inactive) | -0.0768 | -0.141 | -0.238 | 0.582 (inactive) | -0.579 (inactive) | 1.31 (inactive) | 0.979 | 0.846 (inactive) | -0.109 | -0.608 | -0.904 | -0.273 |
| COc1ccc([Si](C)(C)[C@@H]2[C@@H](CCn3cc(CCO)nn3)O[C@]3(C(=O)N(Cc4ccc(N5C(=O)c6cccc7cccc5c67)cc4)c4ccccc43)[C@H]2C)cc1 | -0.279 | 0.749 | -0.0656 | -0.0139 | 0.142 | 1.26 | 0.742 | -3.48 (inactive) | 0.299 | 0.154 | 1.51 | 0.0277 (inactive) | 0.858 (inactive) | 12.7 (active) | 0.986 | 2.61 (inactive) | -0.0564 | 0.376 | 0.802 | -0.0138 |
| Cc1ccc(N2C(=O)c3ccccc3[C@](C)(C(=O)NCC(F)(F)F)[C@@H]2c2ccc(CO)cc2)nc1 | 1.36 | -0.769 | -0.128 | -1.14 | -1.22 | 1.64 | 0.0042 | 0.0677 (inactive) | -0.413 | -0.0423 | -0.973 | -0.625 (inactive) | -0.972 (inactive) | -0.286 (inactive) | -0.916 | 1.1 (inactive) | -0.0741 | -1.81 | -2.16 | -0.352 |
| C=C(COC)C(=O)CC[C@H](OC(=O)c1cccnc1)c1cccc(OCCO)c1 | 0.822 | 1.9 | 0.119 | 0.833 | -0.381 | -0.318 | 0.0423 | 0.0417 (inactive) | 0.331 | 0.503 | 1.36 | 1.25 (inactive) | -0.231 (inactive) | 1.56 (inactive) | 0.241 | 1.18 (inactive) | 0.649 | 1.29 | 0.176 | 0.431 |
